According to PubChem BioAssay (NCI):
The panel holds about 83,000 compounds, 20% with a hit somewhere; the sample as a whole holds those more often.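 A percent growth of 40 corresponds to 60% growth inhibition; 0 means no net growth; -100 means all cells died. Active threshold: below 10.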 Activity calls are given as the source filed them.

The compounds below were run on NCI-H522 lung (assay: NCI-60 one-dose screen, 48 h (100 = growth as untreated, 0 = no growth, -100 = all killed)). Settings: 10 µM unless noted.

| SMILES | growth |
| --- | --- |
| Cc1ccc(Cc2cnc(NC(=O)c3ccc(/C=C4\SC(=S)N(C)C4=O)cc3)s2)cc1 | -22.8% (active) |
| Cc1ccc(C(=O)CSc2nc3ccc(F)cc3c(=O)n2-c2ccc(Cl)cc2)cc1 | 63.8% (inactive) |
| C[C@H](Nc1nc(NCCc2ccccc2)nc2ccccc12)c1ccccc1 | -82.9% (active) |
| COc1cc(-c2ccc(/C=N/NC(=O)c3[nH]c4ccc(Br)cc4c3-c3ccccc3)s2)cc(OC)c1OC | 83.2% (inactive) |
| OCNc1ccc(-n2cnc3cc(-c4ccc(O)cc4)ccc32)cc1C(F)(F)F | -15.7% (active) |
| COc1cc(OC)cc(C(=O)Nc2cccc(-c3cn(-c4ccc(S(N)(=O)=O)cc4)nn3)c2)c1 | 69.1% (inactive) |
| COc1ccc2[nH]c(O)c(N=NC(=O)COc3ccc(NC(=O)Nc4ccccc4)cc3)c2c1 | 21.1% (inactive) |
| Cc1ccc2c(N)c(C(=O)Nc3ccc(OC(F)(F)F)cc3)sc2n1 | 66.7% (inactive) |
| COc1cc(/C=C/C(=O)c2ccc(C)cc2)ccc1Oc1nc(Nc2ccc(F)cc2)nc(N(C)C)n1 | 44.8% (inactive) |
| N#Cc1c(NCc2ccccc2)n[nH]c1Nc1ccccc1 | 82.3% (inactive) |
| CC(C)c1sc(NC(=O)c2cc(NC(=O)c3cc(NC(=O)c4cscn4)cn3C)cn2C)nc1C(=O)NCCCN(C)C | -74.8% (active) |
| CCOc1ccc(C(=O)NC(=S)Nc2ccc(S(N)(=O)=O)cc2)cc1 | 77.5% [100 µM] (inactive) |
| Nc1cccc(SCc2cc3ccccc3[nH]c2=O)c1 | 43.6% (inactive) |
| CC1=C(C(=O)c2ccccc2)C(c2ccc(-n3cncn3)cc2)n2c(nc3ccccc32)N1 (stereo not drawn) | 83.2% (inactive) |
| O=C(c1ccc(OCCN2CCOCC2)cc1)C1[C@H](c2ccc(Cl)cc2)[C@@H](c2ccccc2)NC12C(=O)Nc1ccc(Cl)cc12 (stereo partly drawn) | 16.3% (inactive) |
| CCCCCCCCc1ccc(S(=O)(=O)Nc2ccc(CC)cc2C(=O)O)cc1 | 91.4% (inactive) |
| COc1cc2oc(-c3cccc(C(=O)Nc4cccc([N+](=O)[O-])c4)c3)cc(=O)c2c(OC)c1OC | -46% (active) |
| C=C1CC[C@@H]2[C@]3(C)COC(c4ccccc4)O[C@@H]3CC[C@@]2(C)[C@@H]1C/C=C1/C(=O)OCC1OC(C)=O (stereo partly drawn) | -90.2% (active) |
| C=C1CC[C@@H]2[C@]3(C)COC(c4cn[nH]c4-c4ccc(C)cc4)O[C@@H]3CC[C@@]2(C)[C@@H]1C/C=C1/C(=O)OCC1O (stereo partly drawn) | -58.4% (active) |
| CC(C)CSc1nc(NCCc2c[nH]c3ccccc23)c(C#N)c(-c2ccc(Cl)cc2)n1 | 68.7% (inactive) |
| NS(=O)(=O)c1ccc(-n2cc(-c3cccc(NC(=O)c4cc(Cl)cc(Cl)c4)c3)nn2)cc1 | 75.5% (inactive) |
| C=C1CCC2C3(C)COC(c4ccc(F)cc4)OC3CCC2(C)C1C/C=C1/C(=O)OCC1O (stereo not drawn) | -80.7% (active) |
| CCN1C(=O)/C(=N\N=C(/C)c2ccc3c(c2)Nc2ccccc2S3)c2cc(Cl)ccc21 | 54% (inactive) |
| N#Cc1c(-c2cccc3ccccc23)cc(-c2cccc(OCC(=O)O)c2)[nH]c1=O | 97.9% (inactive) |
| O=C(COc1ccc(NC(=O)Nc2ccccc2)cc1)N=Nc1c(O)[nH]c2ccc([N+](=O)[O-])cc12 | -48% (active) |

What follows are compounds tested on A549/ATCC NSCLC in the same assay as above. Settings: 10 µM unless noted.

| SMILES | growth |
| --- | --- |
| O=c1[nH]n(C(=S)N/N=C/c2ccccc2Cl)c(=O)c2ccccc12 | 7.02% (active) |
| Cn1cc(-c2nnc(N)nc2-c2c[nH]c3ccc(F)cc23)c2cccnc21 | 47.6% (inactive) |
| CN1CCN(Cc2ccc(C(=O)Nc3cccc(C#Cc4cccc5[nH]nc(N)c45)c3)cc2C(F)(F)F)CC1 | -88.8% (active) |
| Cc1ccccc1[C@H]1C(C(=O)c2ccc(Cl)cc2)C2(N[C@@H]1c1ccccc1)C(=O)Nc1ccc(Br)cc12 (stereo partly drawn) | 2.73% (active) |
| N#Cc1c(-c2cccc(Cl)c2Cl)cc(-c2ccc3ccccc3c2)[nH]c1=O | 25.1% (inactive) |
| NS(=O)(=O)c1ccc(-n2cc(-c3cccc(NC(=O)c4cc(C(F)(F)F)cc(C(F)(F)F)c4)c3)nn2)cc1 | 56.7% (inactive) |
| COc1ccc(C(=O)/C=C/c2ccccc2Cl)cc1S(N)(=O)=O | 112% (inactive) |
| O=C(/C=C/c1cccc(OCc2ccc(F)cc2)c1)c1nc2ccccc2[nH]1 | 49.5% (inactive) |
| Cc1cc(=O)oc2cc(OCCCOc3ccc(/C=C/C(=O)Nc4ccccc4N)cc3)ccc12 | 25.8% (inactive) |
| S=C(Nc1ccc(OCc2nc3ccccc3[nH]2)cc1)NC1CCCCC1 | 105% (inactive) |
| N#Cc1c(-c2ccccc2Cl)cc(-c2c[nH]c3ccccc23)[nH]c1=O | 77.5% (inactive) |
| CC1=C(C(=O)OCc2ccccc2)C(c2c(O)cc(O)cc2O)n2c(nc3ccccc32)N1 (stereo not drawn) | 56.7% (inactive) |
| CCOc1ccc(-c2c(C#N)c(-c3ccc(Cl)cc3)nc3n[nH]c(-c4ccc(Cl)cc4)c23)cc1OC | 55.4% (inactive) |
| Cc1ccc(Cc2cnc(NC(=O)c3ccc(/C=C4\SC(=S)N(C)C4=O)cc3)s2)cc1 | 43.2% (inactive) |
| Cc1ccc(C(=O)CSc2nc3ccc(F)cc3c(=O)n2-c2ccc(Cl)cc2)cc1 | 60.9% (inactive) |
| C[C@H](Nc1nc(NCCc2ccccc2)nc2ccccc12)c1ccccc1 | -33.2% (active) |
| COc1cc(-c2ccc(/C=N/NC(=O)c3[nH]c4ccc(Br)cc4c3-c3ccccc3)s2)cc(OC)c1OC | 77.1% (inactive) |
| OCNc1ccc(-n2cnc3cc(-c4ccc(O)cc4)ccc32)cc1C(F)(F)F | 22.4% (inactive) |
| COc1cc(OC)cc(C(=O)Nc2cccc(-c3cn(-c4ccc(S(N)(=O)=O)cc4)nn3)c2)c1 | 90.9% (inactive) |

| SMILES | growth |
| --- | --- |
| COc1ccc2[nH]c(O)c(N=NC(=O)COc3ccc(NC(=O)Nc4ccccc4)cc3)c2c1 | 47.5% (inactive) |
| Cc1ccc2c(N)c(C(=O)Nc3ccc(OC(F)(F)F)cc3)sc2n1 | 75.7% (inactive) |
| COc1cc(/C=C/C(=O)c2ccc(C)cc2)ccc1Oc1nc(Nc2ccc(F)cc2)nc(N(C)C)n1 | 60% (inactive) |
| N#Cc1c(NCc2ccccc2)n[nH]c1Nc1ccccc1 | 31.6% (inactive) |
| CC(C)c1sc(NC(=O)c2cc(NC(=O)c3cc(NC(=O)c4cscn4)cn3C)cn2C)nc1C(=O)NCCCN(C)C | 105% (inactive) |
| CCOc1ccc(C(=O)NC(=S)Nc2ccc(S(N)(=O)=O)cc2)cc1 | 101% [100 µM] (inactive) |
| Nc1cccc(SCc2cc3ccccc3[nH]c2=O)c1 | 33.2% (inactive) |
| CC1=C(C(=O)c2ccccc2)C(c2ccc(-n3cncn3)cc2)n2c(nc3ccccc32)N1 (stereo not drawn) | 77.1% (inactive) |
| O=C(c1ccc(OCCN2CCOCC2)cc1)C1[C@H](c2ccc(Cl)cc2)[C@@H](c2ccccc2)NC12C(=O)Nc1ccc(Cl)cc12 (stereo partly drawn) | 22.9% (inactive) |
| CCCCCCCCc1ccc(S(=O)(=O)Nc2ccc(CC)cc2C(=O)O)cc1 | 91.9% (inactive) |
| COc1cc2oc(-c3cccc(C(=O)Nc4cccc([N+](=O)[O-])c4)c3)cc(=O)c2c(OC)c1OC | 23% (inactive) |
| C=C1CC[C@@H]2[C@]3(C)COC(c4ccccc4)O[C@@H]3CC[C@@]2(C)[C@@H]1C/C=C1/C(=O)OCC1OC(C)=O (stereo partly drawn) | 9.46% (active) |
| C=C1CC[C@@H]2[C@]3(C)COC(c4cn[nH]c4-c4ccc(C)cc4)O[C@@H]3CC[C@@]2(C)[C@@H]1C/C=C1/C(=O)OCC1O (stereo partly drawn) | 41.5% (inactive) |
| CC(C)CSc1nc(NCCc2c[nH]c3ccccc23)c(C#N)c(-c2ccc(Cl)cc2)n1 | 63% (inactive) |
| NS(=O)(=O)c1ccc(-n2cc(-c3cccc(NC(=O)c4cc(Cl)cc(Cl)c4)c3)nn2)cc1 | 27.1% (inactive) |
| C=C1CCC2C3(C)COC(c4ccc(F)cc4)OC3CCC2(C)C1C/C=C1/C(=O)OCC1O (stereo not drawn) | 9.65% (active) |
| CCN1C(=O)/C(=N\N=C(/C)c2ccc3c(c2)Nc2ccccc2S3)c2cc(Cl)ccc21 | 49.8% (inactive) |
| N#Cc1c(-c2cccc3ccccc23)cc(-c2cccc(OCC(=O)O)c2)[nH]c1=O | 94.6% (inactive) |
| O=C(COc1ccc(NC(=O)Nc2ccccc2)cc1)N=Nc1c(O)[nH]c2ccc([N+](=O)[O-])cc12 | 101% (inactive) |
